For assay [1], the target named is Arylsulfatase A (Homo sapiens) (UniProt P15289). The experiment in a line: qHTS screen for enhancers of Arylsulfatase A (ASA1): LOPAC Validation Assay (AID 720538). The settings on record: outcome: dose series up to 57.5 µM. Put shortly: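 MLD patient fibroblasts (SV40, ASA-I179S), 1536-well; adhere 6 hrs; cpd 48h, 37 degree C, 5% CO2; pNCS 0.5mM final in lysis buffer, 14h RT; stop 1N NaOH final; fluor. Ex525/Em598.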

A short description of assay [2]: qHTS for compounds that reverse cellular toxicity of Amyloid beta (A-beta) peptide in yeast: LOPAC Validation Assay (AID 720559).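 Also: plate controls were DMSO for no effect and equimolar ferric chloride plus clioquinol rescue for full effect.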 Put shortly: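 Medium dispensed, compounds pinned, A-beta yeast suspension added; plates held at 30 C for 48 hr; absorbance measured at 600 nm to gauge growth; values scaled between DMSO and FeCl3/clioquinol (equimolar) controls.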
Assay [3] can be described thus: qHTS for Activators of Parkin Expression: LOPAC Validation Assay (NLuc Reporter) (AID 720572). Put shortly:
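NLuc signal, read 10 min after reagent and following a prior FLuc read, is normalized to DMSO (0) and positive controls (100%). Cells: neuronal Parkin-promoter coincidence reporter line; compounds tested 7-point, 24 h, 37 C, 5% CO2.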

Assay [4] can be described thus: qHTS for Activators of Parkin Expression: LOPAC Validation Assay (FLuc Reporter) (AID 720573). Put shortly:
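Cells seeded, 24 h; compounds pinned, 7-pt dose response; 24 h at 37 C/5% CO2; volume reduced; FLuc reagent 10 min RT; luminescence read. Normalization: DMSO = 0, positive control = 100%.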

Assay [5] addresses T1, Hexokinase-4 (Homo sapiens) + Glucokinase regulatory protein (Homo sapiens) (UniProt P35557+Q14397). The experiment in a line: qHTS assay for inhibitors of recombinant human GCK-GKRP interaction: Diaphorase-coupled assay (AID 743205). A digest of the protocol: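 25 mM Hepes pH 7.6, 5 mM glucose, 0.4 mM ATP, 4 U/ml G6PDH; 10 nM each GST-GCK/FLAG-GKRP. Kinetic fluorescence read, 1/min × 30 min. Normalized: DMSO ± enzyme = max/min.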

The target in assay [6] is T1, Hexokinase-4 (Homo sapiens) + Glucokinase regulatory protein (Homo sapiens). The experiment in a line: qHTS assay for inhibitors of recombinant human GCK-GKRP interaction: HTRF assay (AID 743207).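 Also: 0% = DMSO with GCK present and -100% = DMSO wells lacking GCK.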 Put shortly: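 5 nM GST-GCK + 5 nM FLAG-GKRP + 2 uM S6P, pH 7.1 buffer (25 mM Hepes, 2 mM MgCl2, 25 mM KCl, 1 mM DTT, Tween/BSA); pin-transferred cpd; anti-FLAG XL665/anti-GST K; 60 min RT; HTRF.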

Assay [7] can be described thus: qHTS Assay for Identifying Gametocytocidal Compounds (AID 743244). Also: potency is read from the fitted curve at half-maximal effect.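 As to max response: % is scaled to controls: 0 for no effect and ±100 for the full control effect; actives lower the fluorescent signal which means gametocytes are killed.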 The settings on record: P. falciparum 3D7 stage III-V gametocytes, alamarBlue, 72 h; max response: stronger effect = lower value. Put shortly: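 P. falciparum 3D7 stage III–V gametocytes (20,000 cells/well) were exposed to compounds for 72 h at 37 °C, 5% CO2. AlamarBlue was then added for 24 h; decreased resorufin fluorescence (Ex 525/Em 598 nm) indicated loss of viability.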

Assay [8] in a line: qHTS profiling of the MIPE4 collection as inhibitors of Plasmodium falciparum (3D7) proliferation (AID 743344; call rule not given here;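 also: scaled between DMSO vehicle wells and 0.29 µM artemisinin as full inhibition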). The settings on record: P. falciparum 3D7 in erythrocytes, SYBR Green DNA fluorescence, 72 h; at 28.5 µM (top of the series) unless noted. A digest of the protocol: (§1)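 Parasite DNA was quantified by SYBR Green I fluorescence (ex 485, em 535 nm) after overnight lysis in saponin/Triton buffer at room temperature. Cultures at 0.3% parasitemia and 2.5% hematocrit were first exposed to compound for 72 h at 37 C; signals were normalised to artemisinin (0.29 uM) and vehicle wells.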

A short description of assay [9]: qHTS profiling of the MIPE4 collection as inhibitors of Plasmodium falciparum (DD2) proliferation (AID 743345; call rule not given here). The settings on record: P. falciparum Dd2 in erythrocytes, SYBR Green DNA, 72 h; at 28.5 µM (top of the series) unless noted. A digest of the protocol:
as §1

A short description of assay [10]: qHTS profiling of the MIPE4 collection as inhibitors of Plasmodium falciparum (DD2) proliferation (Rep 2) (AID 743346; call rule not given here). The settings on record: P. falciparum Dd2 in erythrocytes, SYBR Green DNA, 72 h; at 28.5 µM (top of the series) unless noted. A digest of the protocol: as §1
Assay [11] in a line: qHTS profiling of the MIPE4 collection as inhibitors of Plasmodium falciparum (HB3) proliferation (AID 743347; call rule not given here;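 also: plate controls were DMSO vehicle wells for no effect and artemisinin wells for full effect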). The settings on record: P. falciparum HB3 in erythrocytes, SYBR Green DNA, 72 h; at 28.5 µM (top of the series) unless noted. Put shortly:
as §1

A short description of assay [12]: qHTS profiling for inhibitors of Plasmodium falciparum (3D7) proliferation (AID 743322; call rule not given here;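 also: infected erythrocytes exposed to compound for 72 h before lysis; 100% = DMSO vehicle wells and 0% = 0.29 µM artemisinin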). The settings on record: P. falciparum 3D7 proliferation; at 28.7 µM (top of the series) unless noted. Put shortly:
as §1

Assay [13] can be described thus: qHTS profiling for inhibitors of Plasmodium falciparum (DD2) proliferation (AID 743323; call rule not given here). The settings on record: lower = more inhibition; at 28.7 µM (top of the series) unless noted. A digest of the protocol: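 SYBR Green fluorescence (ex 485, em 535 nm) of lysed cultures gives parasite DNA content; wells normalized to artemisinin (0.29 uM) and DMSO controls. Infected red cells: 0.3% parasitemia, 2.5% hematocrit, 72 h, 37 C.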

The nature of assay [14]: qHTS assay for small molecule agonists of the antioxidant response element (ARE) signaling pathway measured by Nrf2-dependant transcriptional activity (AID 720636; active = well fitted curve in the direction sought with a large enough effect in the repeat runs; an effect the other way counts as inactive or inconclusive;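 also: HepG2 cells with an ARE-driven luciferase reporter; % of control where 0% means no effect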). Put shortly: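 Attachment 6 hr at 37 C, then compound versus DMSO vehicle for 16 hr in ARE-luc HepG2 cells (1% dialyzed FBS); luminescence recorded 30 min after ONE-Glo addition at room temperature.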
Assay [15] is described as follows: qHTS assay for small molecule agonists of the antioxidant response element (ARE) signaling pathway measured by Nrf2-dependant transcriptional activity - cell viability counter screen (AID 720653; active = well fitted curve in the direction sought with a large enough effect in the repeat runs; an effect the other way counts as inactive or inconclusive; also: % is scaled to controls: 0 for no effect and ±100 for the full control effect). The settings on record: ARE-bla HepG2 viability, CellTiter-Glo ATP luminescence, 16 h; stronger effect = lower value. A digest of the protocol:
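ARE-bla HepG2 cells treated with compounds for 16 h at 37C; this counter screen measures viability as intracellular ATP by CellTiter-Glo luminescence after 30 min at room temperature.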

In assay [16] the target is T1, Hexokinase-4 (Homo sapiens) + Glucokinase regulatory protein (Homo sapiens). The experiment in a line: qHTS assay for inhibitors of recombinant human GCK-GKRP interaction: ADP-Glo assay (AID 743206).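 Also: plate controls were DMSO plus enzyme for no effect and no enzyme for full effect.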 A digest of the protocol:
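Pin-transferred compounds meet a 15 nM GST-GCK/15 nM FLAG-GKRP/2 uM S6P mix (dispense concentrations). ATP is then added to 0.4 mM final with 5 mM glucose, and the reaction runs 60 min at room temperature. ADP is quantified luminescently.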

A short description of assay [17]: qHTS assay for cell viability of HEK293 cells (AID 743288). Also: % is scaled to controls: 0 for no effect and ±100 for the full control effect; nearly all actives have a fitted effect of over 50% in size. The settings on record: ATP luminescence (CellTiter-Glo), 18 h; max response: stronger effect = lower value. A digest of the protocol: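 Viable-cell counts were inferred from luciferase-based ATP content in HEK293 cells seeded at 2,000/well, pre-incubated ≥5 h, then dosed with DMSO-solubilised compounds for 18 h at 37 C.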

Assay [18] can be described thus: qHTS assay for cell viability of the p53RE-bla HCT-116 cell line (AID 743292). Also: nearly all actives have a fitted effect of over 55% in size. Also: potency is read from the fitted curve at half-maximal effect. Put shortly:
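Compound-exposed HCT-116 (p53RE-bla) cells, 4,000 per well, were kept 16 h at 37 C following a 5 h preincubation. Cell number was estimated from total ATP by CellTiter-Glo luminescence read after 30 min at room temperature.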

Assay [19] in a line: qHTS profiling for inhibitors of Plasmodium falciparum (HB3) proliferation (AID 743324).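 Also: 100% = DMSO vehicle wells and 0% = artemisinin-treated control wells.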 The settings on record: Plasmodium falciparum HB3 blood-stage proliferation; at 28.7 µM (top of the series) unless noted. A digest of the protocol:
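SYBR Green fluorescence (485 ex/535 em) of lysed cultures, incubated overnight at room temperature in the dark, quantifies parasite DNA. Infected erythrocytes at 0.3% parasitemia and 2.5% hematocrit were exposed 72 h; values normalized to DMSO and 0.29 uM artemisinin controls.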

Results on six molecules are retold here after PubChem BioAssay (NCATS).

Values joined by “and” are separate entries in the source; they are usually repeats but may differ in a detail not shown here. Equal values may be shown once. Inconclusive results are not listed. Active and inactive are the calls of the source. Unless noted, calls follow the shape of the dose curve; as a rule, active = well fitted curve in the direction sought with a large enough effect; inconclusive = small, poorly fitted or top-dose-only effect, or another doubt; inactive = no such curve, though single readings can be large; an effect the other way counts as inactive or inconclusive.

T1 sequence (P35557 whole entry, looked up): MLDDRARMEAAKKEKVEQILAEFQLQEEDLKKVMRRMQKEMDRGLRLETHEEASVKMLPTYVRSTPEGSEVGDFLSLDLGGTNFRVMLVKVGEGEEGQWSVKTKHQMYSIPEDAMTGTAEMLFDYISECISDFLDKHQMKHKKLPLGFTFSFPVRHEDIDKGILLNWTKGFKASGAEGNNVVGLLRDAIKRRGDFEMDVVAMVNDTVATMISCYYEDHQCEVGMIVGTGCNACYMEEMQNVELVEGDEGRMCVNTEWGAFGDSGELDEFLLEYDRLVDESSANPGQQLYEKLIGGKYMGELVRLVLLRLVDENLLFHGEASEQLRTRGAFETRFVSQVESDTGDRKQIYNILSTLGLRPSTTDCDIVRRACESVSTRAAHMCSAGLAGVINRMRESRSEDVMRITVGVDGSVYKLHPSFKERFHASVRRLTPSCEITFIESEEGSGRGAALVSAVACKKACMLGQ
T1 sequence (Q14397 whole entry, looked up): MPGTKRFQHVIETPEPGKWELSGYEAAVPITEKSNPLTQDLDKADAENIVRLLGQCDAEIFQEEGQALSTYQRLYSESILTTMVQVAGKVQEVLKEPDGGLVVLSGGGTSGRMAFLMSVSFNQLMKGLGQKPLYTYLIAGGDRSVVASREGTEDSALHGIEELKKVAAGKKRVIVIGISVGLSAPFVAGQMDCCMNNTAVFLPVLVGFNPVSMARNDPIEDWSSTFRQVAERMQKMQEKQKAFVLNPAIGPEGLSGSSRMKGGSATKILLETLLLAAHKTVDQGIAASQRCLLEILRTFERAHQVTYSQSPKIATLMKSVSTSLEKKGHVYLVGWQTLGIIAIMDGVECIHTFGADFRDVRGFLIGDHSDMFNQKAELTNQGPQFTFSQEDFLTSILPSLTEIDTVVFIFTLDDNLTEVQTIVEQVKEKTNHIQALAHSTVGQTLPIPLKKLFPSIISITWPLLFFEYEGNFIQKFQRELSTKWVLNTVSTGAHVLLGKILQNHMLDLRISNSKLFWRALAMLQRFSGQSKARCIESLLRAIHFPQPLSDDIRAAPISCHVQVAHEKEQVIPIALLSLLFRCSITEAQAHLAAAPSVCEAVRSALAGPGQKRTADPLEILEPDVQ
Chain of Arylsulfatase A (Homo sapiens) (P15289 whole entry, looked up): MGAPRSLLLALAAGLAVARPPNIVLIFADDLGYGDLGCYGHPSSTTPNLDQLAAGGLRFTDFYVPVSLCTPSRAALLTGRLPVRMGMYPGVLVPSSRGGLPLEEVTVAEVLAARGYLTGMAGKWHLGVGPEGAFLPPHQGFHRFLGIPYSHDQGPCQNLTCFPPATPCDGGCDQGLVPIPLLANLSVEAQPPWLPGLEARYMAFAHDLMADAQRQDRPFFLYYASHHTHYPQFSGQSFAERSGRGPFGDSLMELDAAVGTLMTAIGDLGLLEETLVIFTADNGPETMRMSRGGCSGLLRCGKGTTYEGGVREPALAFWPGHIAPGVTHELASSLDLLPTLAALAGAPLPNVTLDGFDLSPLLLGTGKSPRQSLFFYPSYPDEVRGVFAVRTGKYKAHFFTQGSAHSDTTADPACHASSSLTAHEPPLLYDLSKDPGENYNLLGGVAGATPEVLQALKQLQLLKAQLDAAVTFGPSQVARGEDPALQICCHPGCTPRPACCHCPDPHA

With `OC(CCN1CCCCC1)(c1ccccc1)C1CC2C=CC1C2` (stereo not given), the outcome in assay [1], in [2], in [4], in [5] and in [6] was inactive. Also, the Potency entry in [3] was “inactive”. Moreover, the max response in [7] was -9.9% (inactive). The molecule further had a parasite growth, % of DMSO control in assay [8] of 38.1%. In assay [9], this molecule yielded a parasite growth remaining, % of DMSO control (lower = more inhibition) of 75.2%. In addition, the parasite growth, % of control (lower = inhibition) in assay [10] stood at 44.2%. The molecule also returned a growth, % of control in assay [11] of 35.8%.
On to `Cc1[nH]c(=O)c(C#N)cc1-c1ccc2nccn2c1`, for which the outcome in assay [1], in assay [2], in [4], in assay [5] and in assay [6] was inactive. Further, in [3], the Potency result is “inactive”. In assay [7], the max response is -5.81% (inactive) and 18.1% (inactive). Besides, the remaining parasite growth % (stronger effect = lower value) in assay [12] stood at 105%. In addition, the activity, percent of control in assay [13] worked out at 98.1%. This molecule also showed a parasite growth, % of DMSO control in assay [8] of 50.3%. Also, the parasite growth remaining, % of DMSO control (lower = more inhibition) in assay [9] turned out to be 93.1%. Moreover, the parasite growth, % of control (lower = inhibition) in [10] was 113%. Moreover, the growth, % of control in assay [11] was 68.7%.
Consider `Cc1[nH]c(=O)c(C#N)cc1-c1ccncc1`, for which the outcome in [1] was “inactive; inhibitor; fitted 5.3582 uM”. Also, the call in assay [2], in assay [4], in assay [14], in [5], in assay [16] and in assay [6] was inactive. For the same molecule, the Potency entry in [3] and in assay [18] was “inactive” in each case. Further, the max response was 11.3% (inactive) in [15]; -5.95% (inactive) and 11% (inactive) and 13.2% (inactive) in [7]; 7.32% (inactive) in [17]. This molecule also gave a parasite growth, % of DMSO control in [8] of 15.2%. In addition, the parasite growth remaining, % of DMSO control (lower = more inhibition) in assay [9] worked out at 14.6%. Also, in [10], the parasite growth, % of control (lower = inhibition) came out at 36.4%. Also, the growth, % of control in [11] was 9.94%.
Consider `OC(CN1CCC(Cc2ccc(F)cc2)CC1)c1ccc(Cl)cc1` (stereo not given), for which the outcome in [1], in assay [2], in assay [4], in assay [5] and in [6] was inactive. Also, in [3], the Potency entry was “inactive”. Also, in assay [7], the Potency was 7.43 µM (active). Also, in assay [12], the remaining parasite growth % (stronger effect = lower value) was 1.14% and 5.06%. Besides, in assay [13], the activity, percent of control is 1.06% and 4.92%. The molecule also yielded a parasite growth, % of DMSO control in assay [8] of 9.22%. The molecule also returned a parasite growth remaining, % of DMSO control (lower = more inhibition) in assay [9] of 8.62%. Also, the parasite growth, % of control (lower = inhibition) in [10] amounted to 19.9%. Also, the growth, % of control in assay [11] is 46.6%.
Take `Cc1cccc(-c2[nH]c(C(C)(C)C)nc2-c2ccc3nccnc3c2)n1`: the result in [1], in assay [2], in assay [4], in [5] and in assay [6] was inactive. The Potency entry in assay [3] is “inactive”. For the same molecule, in [7], the Potency is 0.662 µM (active). Moreover, the remaining parasite growth % (stronger effect = lower value) in [12] was found to be 54.8%. The molecule also registered an activity, percent of control in assay [13] of 67.1%. In assay [19], this molecule displayed a remaining proliferation (% of control), lower = more inhibition of 27%. This molecule also gave a parasite growth, % of DMSO control in assay [8] of 23.7%. This molecule also yielded a parasite growth remaining, % of DMSO control (lower = more inhibition) in [9] of 47.6%. The parasite growth, % of control (lower = inhibition) in [10] turned out to be 34.2%. The same molecule gave a growth, % of control in assay [11] of 6.8%.
Consider `CC(C)(Sc1ccc(CCN(CCCCC2CCCCC2)C(=O)NC2CCCCC2)cc1)C(=O)O`, for which the result in [1], in [2], in [4], in assay [14], in [5] and in [6] was inactive. Further, in assay [3], the Potency entry is “inactive”. Also, the max response was 1.89% (inactive) in [15]; 7.17% (inactive) and -0.948% (inactive) in [7]; -6.91% (inactive) in [17]. Moreover, in assay [18], the Potency is 12.6 µM (active). The remaining parasite growth % (stronger effect = lower value) in assay [12] amounted to 98.9%. In assay [13], this molecule registered an activity, percent of control of 100%. The molecule further gave a remaining proliferation (% of control), lower = more inhibition in [19] of 92.7%. Further, the parasite growth, % of DMSO control in assay [8] was 65.2%. The molecule further displayed a parasite growth remaining, % of DMSO control (lower = more inhibition) in assay [9] of 91.6%. The parasite growth, % of control (lower = inhibition) in assay [10] turned out to be 51.8%. In assay [11], this molecule showed a growth, % of control of 78.8%.
